Env fusion inh = inhibitors of HIV-1 Env-driven cell-cell fusion, primary screen, HeLa-JRFL effector, CEM21 target cells, luciferase; inhibition, % at 12.3 µM; hit rate 1.1% among 360,000; AID 651610, 2012;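 active = mean replicate inhibition score of at least 50 and every replicate individually at or above 50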;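 note: 0% = plate neutral controls and 100% = maraviroc near 300 nM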
EWS-Fli inh = EWS/Fli-driven NR0B1 reporter inhibitors, primary screen, A673 cells, NR0B1 luciferase, luminescence, MLPCN library; viability-normalised; inhibition, % at 12.6 µM; hit rate 0.67% among 350,000;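 active = mean inhibition of at least 50% after viability correction, with every replicate also passing that limit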;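 note: firefly luciferase signal divided by Alamar Blue viability fluorescence both relative to DMSO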
F508del corr = F508del CFTR correction, initial screen, CFBE line, single point; CFBE cells, YFP halide quenching; stimulated with forskolin plus potentiator P3; % fluorescence drop versus neutral controls; activity (quench increase), % at 7.58 µM; hit rate 0.36% among 350,000; AID 720511, 2013;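 active = mean added fluorescence quench of at least 8% versus neutral control, with both replicates also reaching 8%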;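 note: cells transiently co-express mutant CFTR-F508del with the halide-sensitive YFP; corrector assay measuring rescue of mutant channel to the surface after 24 h compound exposure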
PAX8 inh HTS = inhibitors of PAX8-driven TPO luciferase reporter, primary screen, RMG-I cells, single concentration; hit rate 1.2% among 360,000; inhibition, % at 12.6 µM; SteadyGlo, 24 h;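 active = mean replicate inhibition at least 60% with every replicate also reaching 60%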;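 note: luciferase light reporting Pax8 driven TPO promoter activity; plate controls were median of neutral control wells for no effect and mitoxantrone controls for full effect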
GAA850 FXN act = FXN promoter activators, primary screen, cell-based, luciferase luminescence, HEK293 lucGAA850. HEK293 lucGAA850 FXN promoter luciferase reporter, 24 h; percent of 10 µM SAHA response. activation, % at 6 µM. hit rate 0.56% among 360,000. AID 540364, 2011;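 active = activation above the average of all compounds screened plus 3 SD, cutoff fixed separately per campaign, cut at about 7.5% in these data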;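 note: 0% = DMSO wells and 100% = 10 µM SAHA wells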
Active calls of the source: *; u = inconclusive; x = no result shown; [ ] = dose if it differs, or a comment. An excerpt weighted towards active compounds, which were near 2.5% of everything screened.

SMILES | Env fusion inh | EWS-Fli inh | F508del corr | PAX8 inh HTS | GAA850 FXN act
O=C(c1ccc(-c2nc3ccccc3s2)s1)N1CCOCC1 | u | 77* | 0 | 66* | x
Cc1nn(C(C)(C)C)c(C)c1/C=N/OC(=O)Nc1ccc(Cl)cc1 | 28 | 87* | 0 | 79* | -14
C[C@@H]1CCCCO[C@@H](CN(C)Cc2ccc(C(F)(F)F)cc2)[C@H](C)CN([C@H](C)CO)C(=O)c2cc(NC(=O)Cc3ccccc3)ccc2O1 | 23[16.7 µM] | 14 | 3 | 91* | x
CO[C@H]1CN(C)C(=O)c2cc(NC(C)=O)ccc2OC[C@H](C)N(Cc2ccncc2)C[C@H]1C | x | 2 | 0 | x | x
Cc1ccc(S(=O)(=O)N(C)c2ccc(C(=O)N3CCN(Cc4ccc5c(c4)OCO5)CC3)cc2)cc1 | 83* | x | x | x | -3
Cc1ccc(C2=NN(C(=O)CCl)C(c3cccs3)C2)o1 (stereo not drawn) | -15 | 48 | x | 65* | -15
Cc1ccccc1S(=O)(=O)N1C[C@@H]2C(C(=O)C[C@@H]3C(=O)N(C)C(=O)[C@@H]32)[C@@H]1c1ccc(Cl)cc1 (stereo partly drawn) | 61* | 1 | -2 | -14 | x
O=C(CSc1nnc(Cc2ccccc2)n1Cc1ccco1)NC12CC3CC(CC(C3)C1)C2 | 58* | x | x | x | 0
N#C[C@@H]1[C@@H](c2ccccc2-c2cccc(F)c2)[C@H](CO)N1C(=O)C1CCC1 | x | 9 | -1 | 4 | x
CO[C@@H]1CN(C)C(=O)c2ccc(NC(=O)Nc3cccc(F)c3)cc2OC[C@@H](C)N(C(=O)C2CC2)C[C@H]1C | x | 1 | -3 | x | x
Cc1cccc(N2CCN(C(=O)c3c(-c4ccccc4Cl)noc3C)CC2)c1C | 23 | 53* | 14* | 34 | -3
CC(C)CC#Cc1ccc2c(c1)O[C@H](CN(C)Cc1cccc(F)c1)[C@@H](C)CN([C@@H](C)CO)S2(=O)=O | 6[16.7 µM] | 62* | -4 | x | x
COc1ccc(O)c(/C=N/Nc2nc(C)cc(-c3ccccc3)n2)c1 | -42 | -4 | -2 | 1 | 0
C[C@H]1CN([C@@H](C)CO)C(=O)c2cc(C#CC(C)(C)O)cnc2O[C@H]1CN(C)C(=O)C1CCCCC1 | -10[16.7 µM] | -22 | 0 | x | x
COc1ccc(OC)c(-c2cc(C3CCN(c4cc(Cl)nc(N)n4)CC3)[nH]n2)c1 | 63* | x | x | x | -3
O=S(=O)(N1CCCCC1)N1CCN(CC(O)COc2ccc3cc(Br)ccc3c2)CC1 (stereo not drawn) | 63* | x | x | x | -2
Cc1noc(C)c1NC(=O)N[C@H]1CC[C@@H](CCNC(=O)C2CC2)O[C@H]1CO | 5[16.7 µM] | -2 | 2 | 7 | x
C[C@H](CO)N1C[C@H](C)[C@H](CN(C)S(=O)(=O)c2cccs2)Oc2ccc(NC(=O)C3CCCCC3)cc2CC1=O | 61*[16.7 µM] | -5 | 1 | -10 | x
Cc1ccc(C(=O)Nc2ccc3c(c2)OCO3)cc1 | -184 | x | x | x | -4
CCCN1[C@@H]2c3ccc(-c4ccc(OC)cc4)c(=O)n3C[C@@H]2[C@@H](CO)[C@@H]1C(=O)N(C)C | x | -1 | -2 | 0 | x
C[C@H](CO)N1C[C@H](C)[C@H](CN(C)Cc2ccncc2)Oc2c(NS(=O)(=O)c3cccs3)cccc2C1=O | x | -12 | -4 | x | x
CCN(CC)c1ccc(NC(=O)CCCCCN2C(=O)c3ccccc3C2=O)cc1 | 11 | x | x | x | -4
O=C(C[C@@H]1C[C@H]2c3cc(NC(=O)C4CCOCC4)ccc3O[C@H]2[C@H](CO)O1)NCc1ccc(Oc2ccccc2)cc1 | -92[16.7 µM] | 17 | -3 | 90* | x
COc1ccccc1N(CC(=O)N/N=C/c1ccc(OCC(=O)NCc2ccco2)cc1)S(=O)(=O)c1ccc(C)cc1 | x | x | x | x | -1
CCCc1nc([N+](=O)[O-])c(S(=O)(=O)c2ccccc2)n1CC(C)C | 8 | -24 | -2 | 86* | -7
SMILES | Env fusion inh | EWS-Fli inh | F508del corr | PAX8 inh HTS | GAA850 FXN act
CN(CC(=O)Nc1ccc(Cl)c(C(F)(F)F)c1)C(=O)C1CCCO1 (stereo not drawn) | x | -7 | -2 | 0 | 1
CO[C@H]1CN(C)C(=O)c2cc(NC(=O)Nc3c(C)noc3C)ccc2OC[C@H](C)N(CC2CC2)C[C@H]1C | x | -4 | 5 | -27 | x
COc1ccc(/C=N/NC(=O)c2ccoc2C)cc1COc1c(C)cccc1C | 76* | x | x | 2 | 2
O=C(Nc1ccccc1F)NC1CCN(Cc2nnnn2Cc2ccc(F)cc2)CC1 | -16 | x | x | x | -2
O=C1OC(CN(Cc2ccccc2)Cc2ccccc2)CN1N=Cc1ccc([N+](=O)[O-])o1 (stereo not drawn) | 83* | 19 | -1 | 28 | 3
CC(=O)NC(=S)Nc1ccc(NC(=S)NC(=O)/C=C/c2ccco2)cc1 | -8 | 18 | 14* | 25 | 3
O=C1/C(=C\c2ccccc2)SC(=S)N1CCC(=O)N1CCCCC1CCO (stereo not drawn) | -1 | x | -1 | 48 | -3
O=C1CN(S(=O)(=O)Cc2ccccc2)C[C@@H]2[C@@H](c3ccc(C#Cc4ccc(F)cc4)cc3)[C@@H](CO)N12 | x | 18 | 1 | 106* | x
Cc1noc(C)c1S(=O)(=O)Nc1ccc2c(c1)C(=O)N([C@H](C)CO)C[C@H](C)[C@H](CN(C)S(=O)(=O)c1cn(C)cn1)O2 | 12[16.7 µM] | -8 | 0 | -5 | x
